We go through eight sequences from publication PMC11006913.

Positions count from the first letter of the chain named.

What all share (experiment): PBM; 200 nM protein, PBS
Common to all, as to conditions: dsDNA, one strand shown

For test [1], the target named is HOXA7 (Homo sapiens, UniProt P31268 116-202).
In test [2] the target is HOXA2 (Homo sapiens, UniProt O43364 129-215, R185T).
For test [3], the target named is HOXA2 (Homo sapiens, UniProt O43364 129-215, R185K).
Test [4] addresses HOXA2 (Homo sapiens, UniProt O43364 129-215, Y150S).
For test [5], the target named is HOXA7 (Homo sapiens, UniProt P31268 116-202, W177C).
Sequence of HOXA7 (Homo sapiens, UniProt P31268 116-202, W177C) (P31268 116-202 W177C): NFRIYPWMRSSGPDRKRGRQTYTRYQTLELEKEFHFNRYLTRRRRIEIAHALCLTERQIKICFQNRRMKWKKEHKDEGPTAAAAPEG
For test [6], the target named is HOXA2 (Homo sapiens, UniProt O43364 129-215).
Sequence of HOXA2 (Homo sapiens, UniProt O43364 129-215) (O43364 129-215): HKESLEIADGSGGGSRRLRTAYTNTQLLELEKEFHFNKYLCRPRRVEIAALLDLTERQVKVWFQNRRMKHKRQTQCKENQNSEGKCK
Test [7] deals with PRRX1 (Homo sapiens, UniProt P54821 80-166, F113S).
Sequence of PRRX1 (Homo sapiens, UniProt P54821 80-166, F113S) (P54821 80-166 F113S): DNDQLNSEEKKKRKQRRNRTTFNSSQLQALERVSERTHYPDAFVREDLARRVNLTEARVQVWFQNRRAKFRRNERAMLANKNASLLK
Test [8] addresses PITX2 (Homo sapiens, UniProt Q99697 72-157).
The target in test [9] is CRX (Homo sapiens, UniProt O43186 26-111, R41L).
Sequence of CRX (O43186 26-111 R41L): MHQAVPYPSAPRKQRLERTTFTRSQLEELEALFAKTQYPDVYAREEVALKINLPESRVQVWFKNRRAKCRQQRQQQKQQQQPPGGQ
Test [10] concerns the target PRRX1 (Homo sapiens, UniProt P54821 80-166).
Test [11] deals with HOXD13 (Homo sapiens, UniProt P35453 263-343, T313R).
Sequence of HOXD13 (Homo sapiens, UniProt P35453 263-343, T313R) (P35453 263-343 T313R): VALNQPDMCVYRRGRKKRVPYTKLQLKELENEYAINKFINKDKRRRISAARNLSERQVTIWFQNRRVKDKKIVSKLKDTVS
The target in test [12] is HOXD13 (Homo sapiens, UniProt P35453 263-343).
Sequence of HOXD13 (Homo sapiens, UniProt P35453 263-343) (P35453 263-343): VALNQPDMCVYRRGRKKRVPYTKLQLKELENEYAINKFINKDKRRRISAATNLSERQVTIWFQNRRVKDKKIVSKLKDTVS
Test [13] addresses HOXC10 (Homo sapiens, UniProt Q9NYD6 254-340, K271E).
The target of test [14] is HOXD13 (Homo sapiens, UniProt P35453 263-343, T313A).
Sequence of HOXD13 (Homo sapiens, UniProt P35453 263-343, T313A) (P35453 263-343 T313A): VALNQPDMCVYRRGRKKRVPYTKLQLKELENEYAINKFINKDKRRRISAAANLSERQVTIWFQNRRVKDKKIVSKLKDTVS
In test [15] the target is T1, PAX4 (Homo sapiens, UniProt O43316 9-242, R200K).
T1 sequence: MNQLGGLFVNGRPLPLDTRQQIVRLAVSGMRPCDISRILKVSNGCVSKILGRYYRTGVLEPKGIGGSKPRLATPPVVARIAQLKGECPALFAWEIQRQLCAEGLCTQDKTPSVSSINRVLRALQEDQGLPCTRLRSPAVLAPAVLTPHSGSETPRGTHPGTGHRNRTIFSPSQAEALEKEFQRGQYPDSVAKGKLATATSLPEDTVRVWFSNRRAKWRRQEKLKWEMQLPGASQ

Test [16] addresses T2, PAX4 (Homo sapiens, UniProt O43316 9-242).
T2 sequence: T1 sequence with K192R

Test [17] deals with MSX2 (Homo sapiens, UniProt P35548 130-214, R199I).
Sequence of MSX2 (Homo sapiens, UniProt P35548 130-214, R199I) (P35548 130-214 R199I): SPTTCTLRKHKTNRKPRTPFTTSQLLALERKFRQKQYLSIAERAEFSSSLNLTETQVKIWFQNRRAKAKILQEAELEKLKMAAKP
The target of test [18] is ALX1 (Homo sapiens, UniProt Q15699 118-204, L144V).
Sequence of ALX1 (Homo sapiens, UniProt Q15699 118-204, L144V) (Q15699 118-204 L144V): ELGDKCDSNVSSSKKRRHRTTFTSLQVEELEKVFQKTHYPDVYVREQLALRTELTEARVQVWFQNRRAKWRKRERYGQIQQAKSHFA
Test [19] concerns the target T3, PAX4 (Homo sapiens, UniProt O43316 9-242, R200Q).
T3 sequence: T1 sequence with K192Q

Test [20] deals with ALX1 (Homo sapiens, UniProt Q15699 118-204, L144R).
Sequence of ALX1 (Homo sapiens, UniProt Q15699 118-204, L144R) (Q15699 118-204 L144R): as the sequence (Q15699 118-204 L144V) above, with V27R counted along it
Test [21] has as its target T4, PAX4 (Homo sapiens, UniProt O43316 9-242, F177V).
T4 sequence: T1 sequence with F169V, K192R

Test [22] has as its target MSX2 (Homo sapiens, UniProt P35548 130-214).
Test [23] has as its target T5, PAX4 (Homo sapiens, UniProt O43316 9-242, F177Y).
T5 sequence: T1 sequence with F169Y, K192R

The target of test [24] is VAX1 (Homo sapiens, UniProt Q5SQQ9 86-172).
Sequence of VAX1 (Homo sapiens, UniProt Q5SQQ9 86-172) (Q5SQQ9 86-172): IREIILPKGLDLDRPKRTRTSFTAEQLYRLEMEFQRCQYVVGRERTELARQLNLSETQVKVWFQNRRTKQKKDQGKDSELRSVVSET
Test [25] has as its target MSX2 (Homo sapiens, UniProt P35548 130-214, F161Y).
In test [26] the target is VAX1 (Homo sapiens, UniProt Q5SQQ9 86-172, T142I).
Sequence of VAX1 (Homo sapiens, UniProt Q5SQQ9 86-172, T142I) (Q5SQQ9 86-172 T142I): as the sequence (Q5SQQ9 86-172) above, with T57I counted along it
For test [27], the target named is T6, PAX4 (Homo sapiens, UniProt O43316 9-242, R227W).
T6 sequence: T1 sequence with K192R, R219W

Test [28] has as its target ALX1 (Homo sapiens, UniProt Q15699 118-204).
Test [29] deals with VAX1 (Homo sapiens, UniProt Q5SQQ9 86-172, K157R).
Sequence of VAX1 (Homo sapiens, UniProt Q5SQQ9 86-172, K157R) (Q5SQQ9 86-172 K157R): as the sequence (Q5SQQ9 86-172) above, with K72R counted along it
The target of test [30] is T7, NKX2-6 (Homo sapiens, UniProt A6NCS4 118-204).
T7 sequence: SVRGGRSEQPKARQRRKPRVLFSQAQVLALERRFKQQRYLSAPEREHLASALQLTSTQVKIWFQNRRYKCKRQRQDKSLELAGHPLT

Test [31] deals with T8, NKX2-6 (Homo sapiens, UniProt A6NCS4 118-204, F151L).
T8 sequence: T7 sequence with F34L

Sequence of HOXA7 (Homo sapiens, UniProt P31268 116-202) (P31268 116-202): as the sequence (P31268 116-202 W177C) above, with C62W counted along it
Sequence of HOXA2 (Homo sapiens, UniProt O43364 129-215, R185T) (O43364 129-215 R185T): as the sequence (O43364 129-215) above, with R57T counted along it
Sequence of HOXA2 (Homo sapiens, UniProt O43364 129-215, Y150S) (O43364 129-215 Y150S): as the sequence (O43364 129-215) above, with Y22S counted along it
Sequence of HOXA2 (Homo sapiens, UniProt O43364 129-215, R185K) (O43364 129-215 R185K): as the sequence (O43364 129-215) above, with R57K counted along it
Sequence of MSX2 (Homo sapiens, UniProt P35548 130-214) (P35548 130-214): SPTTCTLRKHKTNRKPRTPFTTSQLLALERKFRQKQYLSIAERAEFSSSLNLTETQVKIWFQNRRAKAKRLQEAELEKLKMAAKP
Sequence of MSX2 (Homo sapiens, UniProt P35548 130-214, F161Y) (P35548 130-214 F161Y): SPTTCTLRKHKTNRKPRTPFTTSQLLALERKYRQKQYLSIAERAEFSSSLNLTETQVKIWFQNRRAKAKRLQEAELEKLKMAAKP
Sequence of PRRX1 (Homo sapiens, UniProt P54821 80-166) (P54821 80-166): as the sequence (P54821 80-166 F113S) above, with S34F counted along it
Sequence of HOXC10 (Q9NYD6 254-340 K271E): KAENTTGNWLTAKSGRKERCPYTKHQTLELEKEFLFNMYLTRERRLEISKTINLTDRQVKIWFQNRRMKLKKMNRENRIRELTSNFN
Sequence of ALX1 (Homo sapiens, UniProt Q15699 118-204) (Q15699 118-204): as the sequence (Q15699 118-204 L144V) above, with V27L counted along it

Regarding GACGCTGC, the binding signal in test [1] was 8.24 upbm affinity estimate (log intensity, higher = more binding, comparable within an allelic series); in test [2] it was 6.99 upbm affinity estimate (log intensity, higher = more binding, comparable within an allelic series); in test [3] it was 10.4 upbm affinity estimate (log intensity, higher = more binding, comparable within an allelic series); in [4], 10.4 upbm affinity estimate (log intensity, higher = more binding, comparable within an allelic series); in test [5] it was 8.35 upbm affinity estimate (log intensity, higher = more binding, comparable within an allelic series); in [6], 7.11 upbm affinity estimate (log intensity, higher = more binding, comparable within an allelic series).

On to AAGATTAG, for which the binding signal in test [1] is 9.43 upbm affinity estimate (log intensity, higher = more binding, comparable within an allelic series); in test [7], 10.4 upbm affinity estimate (log intensity, higher = more binding, comparable within an allelic series); in test [8], 12.4 upbm affinity estimate (log intensity, higher = more binding, comparable within an allelic series); in test [5], 8.65 upbm affinity estimate (log intensity, higher = more binding, comparable within an allelic series); in test [9] it was 12.4 upbm affinity estimate (log intensity, higher = more binding, comparable within an allelic series); in test [10], 12.3 upbm affinity estimate (log intensity, higher = more binding, comparable within an allelic series).

On to ATATAAAA, for which the binding signal was 9.79 upbm affinity estimate (log intensity, higher = more binding, comparable within an allelic series) in test [1]; 10.9 upbm affinity estimate (log intensity, higher = more binding, comparable within an allelic series) in test [11]; 11.8 upbm affinity estimate (log intensity, higher = more binding, comparable within an allelic series) in [12]; 11.3 upbm affinity estimate (log intensity, higher = more binding, comparable within an allelic series) in [13]; 11.7 upbm affinity estimate (log intensity, higher = more binding, comparable within an allelic series) in test [14]; 8.84 upbm affinity estimate (log intensity, higher = more binding, comparable within an allelic series) in test [5].

For AGAGCCTG, the binding signal is 8.58 upbm affinity estimate (log intensity, higher = more binding, comparable within an allelic series) in test [1] and 8.43 upbm affinity estimate (log intensity, higher = more binding, comparable within an allelic series) in [5].

Turning to CCTGGTCC, the binding signal in [1] is 8.3 upbm affinity estimate (log intensity, higher = more binding, comparable within an allelic series); in test [15] it was 9.07 upbm affinity estimate (log intensity, higher = more binding, comparable within an allelic series); in test [16], 9.15 upbm affinity estimate (log intensity, higher = more binding, comparable within an allelic series); in test [17], 9.44 upbm affinity estimate (log intensity, higher = more binding, comparable within an allelic series); in test [18], 6.39 upbm affinity estimate (log intensity, higher = more binding, comparable within an allelic series); in test [19] it was 9.31 upbm affinity estimate (log intensity, higher = more binding, comparable within an allelic series). The binding signal was 6.31 upbm affinity estimate (log intensity, higher = more binding, comparable within an allelic series) in test [20]; 9.26 upbm affinity estimate (log intensity, higher = more binding, comparable within an allelic series) in test [21]; 9.47 upbm affinity estimate (log intensity, higher = more binding, comparable within an allelic series) in test [22]; 9.15 upbm affinity estimate (log intensity, higher = more binding, comparable within an allelic series) in test [23]; 7.22 upbm affinity estimate (log intensity, higher = more binding, comparable within an allelic series) in test [24]; 9.52 upbm affinity estimate (log intensity, higher = more binding, comparable within an allelic series) in [25]. Besides, the binding signal in [26] was 7.32 upbm affinity estimate (log intensity, higher = more binding, comparable within an allelic series); in test [27], 9.31 upbm affinity estimate (log intensity, higher = more binding, comparable within an allelic series); in test [5] it was 8.35 upbm affinity estimate (log intensity, higher = more binding, comparable within an allelic series); in [28], 6.34 upbm affinity estimate (log intensity, higher = more binding, comparable within an allelic series); in [29], 7.26 upbm affinity estimate (log intensity, higher = more binding, comparable within an allelic series).

As to AGGGCGGC, the binding signal in [1] is 8.44 upbm affinity estimate (log intensity, higher = more binding, comparable within an allelic series); in test [11], 9.45 upbm affinity estimate (log intensity, higher = more binding, comparable within an allelic series); in test [12], 9.52 upbm affinity estimate (log intensity, higher = more binding, comparable within an allelic series); in test [24] it was 7.1 upbm affinity estimate (log intensity, higher = more binding, comparable within an allelic series); in test [14] it was 9.5 upbm affinity estimate (log intensity, higher = more binding, comparable within an allelic series); in [26], 6.95 upbm affinity estimate (log intensity, higher = more binding, comparable within an allelic series). Also, the binding signal is 8.27 upbm affinity estimate (log intensity, higher = more binding, comparable within an allelic series) in test [5] and 6.98 upbm affinity estimate (log intensity, higher = more binding, comparable within an allelic series) in test [29].

As to CGGAAGGC, the binding signal is 8.5 upbm affinity estimate (log intensity, higher = more binding, comparable within an allelic series) in test [1] and 8.35 upbm affinity estimate (log intensity, higher = more binding, comparable within an allelic series) in test [5].

As for CCGGGGGC, the binding signal in test [1] is 8.67 upbm affinity estimate (log intensity, higher = more binding, comparable within an allelic series); in [30], 9.19 upbm affinity estimate (log intensity, higher = more binding, comparable within an allelic series); in [31] it was 8.93 upbm affinity estimate (log intensity, higher = more binding, comparable within an allelic series); in test [5], 8.26 upbm affinity estimate (log intensity, higher = more binding, comparable within an allelic series).
